Reference: PubChem BioAssay AID687016 (The Scripps Research Institute Molecular Screening Center, 2013)
Screen size: about 370,000 compounds; about 2,800 (0.76%) were called active. Rule as the data show it: active = inhibition above about 21%; inactive = the rest. What follows is part of a selection rich in actives, with near analogues and random picks from the rest.

Molecular target: E3 ubiquitin-protein ligase UHRF1 (Homo sapiens) (UniProt Q96T88)
Experiment: blockers of UHRF1 binding to methyl-oligo – biochemical, TR-FRET, human UHRF1, single concentration, counter-screen for MBD2 inhibitor project, primary screen (AID 687016);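 also: UHRF1 SRA domain binding a hemimethylated CpG hairpin DNA probe; 0% = median of test compound wells and 100% = reference inhibitor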
Details: UHRF1 binding to methylated oligo, at 4.4 µM, active compounds read high

E3 ubiquitin-protein ligase UHRF1 (Homo sapiens), sequence (Q96T88 whole entry, looked up, the tested form may be a part): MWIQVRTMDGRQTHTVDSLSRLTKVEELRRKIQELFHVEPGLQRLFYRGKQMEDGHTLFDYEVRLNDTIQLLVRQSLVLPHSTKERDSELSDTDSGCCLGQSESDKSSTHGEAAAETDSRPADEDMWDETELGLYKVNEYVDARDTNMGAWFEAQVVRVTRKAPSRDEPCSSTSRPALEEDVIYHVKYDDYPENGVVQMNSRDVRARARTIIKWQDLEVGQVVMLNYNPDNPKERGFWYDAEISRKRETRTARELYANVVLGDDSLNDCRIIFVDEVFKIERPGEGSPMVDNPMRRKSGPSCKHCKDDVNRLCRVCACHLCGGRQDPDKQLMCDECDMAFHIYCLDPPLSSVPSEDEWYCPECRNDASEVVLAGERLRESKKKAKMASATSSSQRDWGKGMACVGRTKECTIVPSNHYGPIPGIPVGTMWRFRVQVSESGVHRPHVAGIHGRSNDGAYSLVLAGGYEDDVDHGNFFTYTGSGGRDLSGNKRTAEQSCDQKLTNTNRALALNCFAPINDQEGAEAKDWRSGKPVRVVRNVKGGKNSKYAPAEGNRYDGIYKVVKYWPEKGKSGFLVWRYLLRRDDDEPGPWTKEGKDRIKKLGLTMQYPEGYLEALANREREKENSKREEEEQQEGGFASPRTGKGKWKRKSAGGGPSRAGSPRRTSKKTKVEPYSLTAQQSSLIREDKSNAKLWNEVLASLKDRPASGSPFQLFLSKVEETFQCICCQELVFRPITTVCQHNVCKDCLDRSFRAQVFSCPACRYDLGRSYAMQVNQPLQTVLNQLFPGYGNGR

Structure (SMILES)	inhibition
O=C(NC1CCCC1)C1CSCCS(=O)(=O)N1Cc1ccccc1 (centres undefined)	-0.6% (inactive)
COc1ccc(NC(=O)CN(C)C(=O)c2cc(C)oc2C)cc1	0.64% (inactive)
COc1ccc(CCn2c(=N)c(C(=O)NCC3CCCO3)cc3c(=O)n4cccc(C)c4nc32)cc1OC (centres undefined)	24.6% (active)
CN(CC#CCC(c1ccccc1)c1ccccc1)C(C)(C)C	-0.47% (inactive)
CCN(Cc1ccncc1)C(=O)CCc1ccccc1	-1.14% (inactive)
Cc1c[nH]c2cccc(-c3ccc(Cl)cc3)c12	-1.82% (inactive)
CC(Cc1cccs1)N(Cc1ccc(Cl)cc1)C(=O)c1ccncc1 (centres undefined)	26.1% (active)
CCCC1=Nc2cc(C(=O)NCc3ccco3)ccc2Sc2ccccc21	0.66% (inactive)
O=C(N/N=C/c1ccco1)c1ccc(C(=O)N/N=C/c2ccco2)o1	38.3% (active)
Cc1cc(C)cc(OCC(=O)NNC(=O)CCN2C(=O)c3ccccc3C2=O)c1	-0.19% (inactive)
Cc1cc(C)n2ncc(C(=O)Nc3ccc4c(c3)OCCO4)c2n1	-6.73% (inactive)
COCCCN1C(=O)C(CC(=O)NCc2cccs2)CC(C(=O)N2CCOCC2)=C1C (centres undefined)	0.04% (inactive)
O=C(Nc1ccc(Cl)cc1)OCc1cc(-c2ccccc2)on1	2.42% (inactive)
COc1ccc(-n2c(C)cc(C(=O)CSc3nnc(-c4cccs4)o3)c2C)cc1	23.6% (active)
CC(=O)Nc1nc2ncccn2c1-c1ccc(C(F)(F)F)cc1	-2.41% (inactive)
COc1ccc(CC(=O)Nc2ccc(-c3nnc(-c4ccc(C)cc4)o3)cc2)cc1	22.5% (active)
COC(=O)[C@]12C[C@H](CC(=O)N3CCOCC3)C(=O)N(Cc3ccc(Cl)cc3Cl)C1=C[C@H](C(C)C)O[C@@H]2C1CC1	-0.21% (inactive)
O=S1(=O)c2c(cccc2N2CC[C@H](O)C2)O[C@@H]2CCN1C2	1.23% (inactive)
O=C(Nc1ccc(Br)cc1)OCCN1C(=O)CCC12CCC(c1ccccc1)CC2 (centres undefined)	-4.19% (inactive)
CC(C)(C)c1ccc(C(=O)Nc2cc(Cl)c(Br)cc2C(=O)O)cc1	3.66% (inactive)
CC(CN1CCCCC1)c1ccccc1 (centres undefined)	-1.54% (inactive)
Fc1ccc2nc(COCc3nc4ccc(F)cc4[nH]3)[nH]c2c1	0.71% (inactive)
O=C1C=C(c2cccc(Cl)c2O)C[C@@H](c2ccc(F)cc2)C1	21% (active)

Structure (SMILES)	inhibition
CCCCOCCCNC(=O)C[C@H]1C[C@@]2(C(=O)OC)C(=C[C@H](C(C)(C)C)O[C@@H]2C)N(CCc2ccc(OC)c(OC)c2)C1=O	-0.73% (inactive)
COc1cc2[nH]c(=S)n(CCN3CCCCC3C)c(=O)c2cc1OC (centres undefined)	8.11% (inactive)
O=C1C(=O)N(Cc2ccc(-c3ccsc3)cc2)c2ccc(OC(F)(F)F)cc21	1.64% (inactive)
COc1cc(C(=O)OC2CCOC2=O)c([N+](=O)[O-])cc1OC (centres undefined)	22.8% (active)
CC(Cc1cccs1)NC(=O)c1cccc(Cl)c1 (centres undefined)	-1.41% (inactive)
FC(F)(F)c1cccc(NC(=S)OC2CCC23CCC(c2ccccc2)CC3)c1 (centres undefined)	-1.02% (inactive)
COc1ccc(-c2nn(-c3ccccc3)cc2CN2CCCO2)c(F)c1	-0.87% (inactive)
CC(C)CNC(=O)OCc1cn(Cc2ccc(F)cc2)nn1	3.53% (inactive)
Cc1ccc(-n2c(SCC(=O)Nc3cccc4ccccc34)nnc2-c2ccccn2)cc1	0.12% (inactive)
O=C(Cn1cnc2ccccc21)N/N=C/c1ccco1	-2.46% (inactive)
CCOc1cc2[nH]c(=S)n(CCCN3CCCC3=O)c(=O)c2cc1OCC	-0.84% (inactive)
CN(CCc1ccccc1)C(=O)Cn1nc(-c2ccccc2)ccc1=O	1.78% (inactive)
COc1ccc(C#CCNCc2ccc(OC)cc2OC)cc1	-1.17% (inactive)
CCCSc1ccc([C@H]2N[C@@](Cc3ccccc3)(C(=O)OC)[C@H]3C(=O)N(C)C(=O)[C@@H]23)cc1	2.8% (inactive)
O=C(Nc1cc(F)cc(F)c1)OC1CCC12CCC(c1ccccc1)CC2 (centres undefined)	-0.77% (inactive)
O=S1(=O)c2ccc(Br)cc2OC[C@H](Cc2ccccc2)N1Cc1cn(Cc2ccccc2)nn1	1.7% (inactive)
COC(=O)c1ccc2nc(-c3cccc(Br)c3)c(Cc3ccc(OC)cc3C)n2c1	21.5% (active)
CC(NC(=S)NC1CCCCC1)C(c1ccccc1)N1CCOCC1 (centres undefined)	0.56% (inactive)
C[C@@H]1CN([C@H](C)CO)S(=O)(=O)c2ccc(C#CC3CCCCC3)cc2O[C@H]1CN(C)C(=O)Cc1ccncc1	23.8% (active)
Cc1cc(C(=O)NN=C/C=C/c2ccco2)n[nH]1	5.21% (inactive)
COC(=O)c1ccc(CNC(=O)C2CCC(=O)N(Cc3cccc(F)c3)C2)cc1 (centres undefined)	0.28% (inactive)
Cc1ccc(COC(=O)CN2C(=O)NC3(CCCC3)C2=O)cc1	42.5% (active)
COc1ccc(Cn2ccc3ccc(-c4ccc5ccn(Cc6ccccc6C)c5c4)cc32)cc1	-0.92% (inactive)

Structure (SMILES)	inhibition
COc1ccc2c(c1)c(=Cc1ccc(N(C)C)cc1)c1cc(-c3ccccc3)[n+](C)n12	57.8% (active)
N[C@@H](Cc1ccccc1)C(=O)N1CCC[C@@H]1C(=O)N1CCC2CCN(S(=O)(=O)c3ccccc3)CC21 (some centres undefined)	1.24% (inactive)
O=C(c1ccncc1)N1CC[C@H]2[C@H](CCCN2Cc2ccc(F)cc2)C1	-0.99% (inactive)
COc1ccc(C2CC=C(C(=O)O)C(c3ccccc3F)N2S(=O)(=O)c2ccc(C)cc2)cc1OC (centres undefined)	-0.43% (inactive)
COc1ccc2oc(C(=O)NCc3ccco3)c(C)c2c1	-0.64% (inactive)
N#Cc1ccc(-c2ccc(Cl)cc2)nc1Oc1ccc(F)cc1	-1.28% (inactive)
C[C@H]1Cn2cnc(C(=O)N[C@H](C)c3ccccc3)c2C(=O)N1	11.2% (inactive)
COc1ccc(-n2cc(CNC3CCOCC3)c(-c3cccc(F)c3)n2)cc1	21.6% (active)
COc1cccc(CN(C)C(=O)CC[C@H]2O[C@@H](n3cnc4c(NC(=O)c5ccccc5)ncnc43)[C@H](O)[C@@H]2O)c1	0.17% (inactive)
COC(=O)C1CN(Cc2ccc(F)cc2)CCS(=O)(=O)N1Cc1ccc(Cl)cc1 (centres undefined)	2.67% (inactive)
COC(=O)[C@]12C[C@H](CC(=O)NCc3cccc4ccccc34)C(=O)N(CCc3ccc(OC)c(OC)c3)C1=C[C@H](C1CCCC1)O[C@@H]2C	0% (inactive)
O=C(N1CCOCC1)N1CC[C@H]2[C@H](CCCN2Cc2ccc(F)cc2)C1	-1.64% (inactive)
CCOC(=O)[C@@]12CCC3=C1N(CCC3)C(=O)[C@H](CC(=O)N1CCN(C(=O)c3ccco3)CC1)C2	-1.01% (inactive)
O=C(CSCc1ccc(Br)cc1)Nc1ccc(S(=O)(=O)N2CCCCCC2)cc1	-1.33% (inactive)
COc1ccc(-c2nnc(SCC(=O)c3ccc4c(c3)OCCO4)o2)cc1	-0.81% (inactive)
Cc1ccccc1NC(=O)COC(=O)c1ccc(Sc2ncn[nH]2)c([N+](=O)[O-])c1	-0.88% (inactive)
O=C(c1ccc(C(F)(F)F)cc1)N1CCC(=O)N([C@H](COCc2ccccc2)Cc2ccccc2)CC1	-0.62% (inactive)
Cc1cc(/C=N/n2cnnc2)c(C)n1-c1ccc2ncccc2c1	0.89% (inactive)
COc1ccc(C(C)C)cc1-c1ccc2nncn2c1	42.2% (active)
O=C(NCc1ccco1)C1CCCN(S(=O)(=O)c2ccc(Cl)s2)C1 (centres undefined)	-1.18% (inactive)
O=C(NC1CCCCN(Cc2cccc(C(F)(F)F)c2)C1=O)c1ccccc1I (centres undefined)	-2.03% (inactive)
CC(C)C(=O)N1CCN(c2nc(-c3ccccc3)c3c(c2C#N)CC(C)(C)OC3)CC1	-0.61% (inactive)
OC(CN1C2=NCCCN2c2ccccc21)c1ccc(Br)cc1 (centres undefined)	68.9% (active)

Structure (SMILES)	inhibition
O=C(CN1CCC(NC(=O)NCc2ccccc2)CC1)Nc1ccc2c(c1)OCCO2	1.96% (inactive)
CCCCCCCCCOC1OC(CO)C(O)C(O)C1NC(C)=O (centres undefined)	53.3% (active)
Cc1cc(C)cc(NC(=O)N2CCC(N(C)CCC(C)C)CC2)c1	0.51% (inactive)
CC1CCN(c2ccc(C(=O)O)cc2NS(=O)(=O)c2ccc(Br)s2)CC1	-1.98% (inactive)
CCN(CC)C(=O)C(=O)c1cn(CC(=O)NCc2ccc3c(c2)OCO3)c2ccccc12	1.9% (inactive)
COCC(=O)N1CCCC(C(=O)c2ccc(C(F)(F)F)cc2)C1 (centres undefined)	2.82% (inactive)
CC(CCN1CCC(C(O)(c2ccccc2)c2ccccc2)CC1)Oc1ccc([N+](=O)[O-])cc1Cl (centres undefined)	-2.34% (inactive)
Cc1cc(C)c(OCCN2CC(C)OC(C)C2)c(Br)c1 (centres undefined)	22.5% (active)
CCN(C(=O)COC(=O)c1cc(S(=O)(=O)N2CCc3ccccc32)ccc1OC)C1CCS(=O)(=O)C1 (centres undefined)	-0.66% (inactive)
COc1ccc(NC(=O)CSc2nnc(Cc3ccccc3)c(=O)n2N)cc1	-3.2% (inactive)
CCCCCCCCNS(=O)(=O)/C=C/c1cc(C)ccc1CNC(=O)OC(C)(C)C	-7.08% (inactive)
C=CCN1C(=O)[C@@H](CC(=O)NCC2CCCCC2)[C@]2(C(=O)OC)CCCCC=C12	-2.02% (inactive)
COc1cc(NC(=O)C2CCCN(S(=O)(=O)c3ccc(C(C)(C)C)cc3)C2)cc(OC)c1 (centres undefined)	2.42% (inactive)
COc1ccc(N2C(=O)C(CC(=O)Nc3ccc(F)cc3)N(CCc3cccs3)C2=O)cc1 (centres undefined)	1.34% (inactive)
CCn1c2ccccc2c2cc(NC(=O)CSc3nnc(-c4ccccc4)n3-c3ccc(C)cc3)ccc21	-2.76% (inactive)
O=C(CNS(=O)(=O)c1ccccc1F)N1CCN(c2ccccn2)CC1	-1.25% (inactive)
CC(C)(C)N(Cc1ccccc1)C(=O)c1ccncc1	1.02% (inactive)
Cc1ccccc1CN1CCCCC(NC(=O)c2cccc(C#N)c2)C1=O (centres undefined)	-0.18% (inactive)
COC(=O)c1sc(N)c(C(=O)OC)c1COC(=O)CNS(=O)(=O)c1ccc(C)cc1	-0.33% (inactive)
COc1ccc(C(=O)COC(=O)c2ccc([N+](=O)[O-])s2)cc1OC	21.7% (active)
